# Screens deposited in PubChem by National Center for Advancing Translational Sciences (NCATS).
# An excerpt weighted towards active compounds, which were near 2.4% of everything screened.
# D2 PAM-1 – HTS Assay for Positive Allosteric Modulators of the Human D2 Dopamine Receptor: Primary Screen for Potentiators; D(2) dopamine receptor (Homo sapiens), P14416; HEK293 T-REx D2, calcium flux, EC20 dopamine potentiation; potentiation, % at 10 µM; 0.34% of 340,000 active; AID 485347, 2010;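 active means potentiation over 3 SD above the plate norm, cut at about 30% in these data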; further: 0% is about no effect
# Target sequence (P14416 whole entry, looked up): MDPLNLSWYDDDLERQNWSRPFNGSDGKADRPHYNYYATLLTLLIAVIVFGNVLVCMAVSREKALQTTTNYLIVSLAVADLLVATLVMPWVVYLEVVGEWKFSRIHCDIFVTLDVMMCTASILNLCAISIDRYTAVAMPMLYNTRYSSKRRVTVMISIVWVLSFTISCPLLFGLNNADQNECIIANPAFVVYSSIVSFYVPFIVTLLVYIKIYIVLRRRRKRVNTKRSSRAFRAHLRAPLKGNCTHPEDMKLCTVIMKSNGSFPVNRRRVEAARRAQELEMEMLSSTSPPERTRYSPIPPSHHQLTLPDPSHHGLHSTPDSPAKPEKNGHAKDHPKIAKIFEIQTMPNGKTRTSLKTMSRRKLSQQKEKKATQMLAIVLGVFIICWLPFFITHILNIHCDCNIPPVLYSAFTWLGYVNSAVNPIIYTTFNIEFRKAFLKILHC
#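 Potentiation of an EC20 dopamine calcium response is measured in a force-coupled, tetracycline-inducible Hek293 Trex D2 line. Compound-only kinetic reads over 180 s flag agonists before dopamine addition.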
# D2 ag-1 – Beta-Arrestin HTS for Positive Allosteric Modulators of the Human D2 Dopamine Receptor: Agonists | 0.084% of 360,000 active | DiscoveRx PathHunter D2 beta-arrestin, luminescence, 90 min; 100% = 57 uM dopamine signal | D(2) dopamine receptor (Homo sapiens), P14416 | activation, % (concentration not given with the values); in the data active means activation above about 40%; inconclusive means between about 15% and that limit
#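 DiscoveRx PathHunter D2 beta-arrestin cells (2,100/well) attached overnight, then compound-stimulated 90 min at 37 C in HBSS/10 mM HEPES/0.1% Tween-20 buffer; beta-galactosidase complementation read by luminescence after 1 h at ambient temperature. Dopamine 57 uM final (EC100) as control.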
# D2 antagonist – HTS Assay for Allosteric Antagonists of the Human D2 Dopamine Receptor: Primary Screen for Antagonists | 2% of 340,000 active | HEK293 TREx D2 cells, calcium flux, dopamine EC80 | inhibition, % at 10 µM; in the data active means inhibition above about 30%; inactive means below that, where a call was filed; further: 0% is about no effect
#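 Calcium mobilization kinetics were recorded at 1 s intervals in tetracycline-induced HEK293 T-REx D2 cells, first for 180 s after compound addition and then 180 s after EC80 dopamine.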
# D2 PAM-2 – Beta-Arrestin HTS for Positive Allosteric Modulators of the Human D2 Dopamine Receptor: Potentiators; 0.23% of 360,000 active; DiscoveRx D2 beta-arrestin cells, luminescence, 90 min; 100% = 57 uM dopamine signal; AID 624464, 2012; potentiation, % (test concentration not listed); D(2) dopamine receptor (Homo sapiens), P14416; in the data active means potentiation above about 50%; inconclusive means mostly about 30% to 49%
#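 PathHunter beta-arrestin assay in DiscoveRx D2 cells. Compounds were added with an EC20 of dopamine (50 nM final) for 90 min at 37 deg C. Luminescence was read 1 h after detection reagent, with 57 uM dopamine as the EC100 control.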
# D2 ag-2 – HTS Assay for Allosteric Agonists of the Human D2 Dopamine Receptor: Primary Screen for Agonists; D(2) dopamine receptor (Homo sapiens), P14416; 0.53% of 340,000 active; HEK293 T-REx D2 cells, calcium flux agonist mode; AID 485358, 2010; activation, % at 2 µM;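 active means activation over 3 SD above normal in the single-dose calcium agonist read, cut at about 30% in these data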; further: 0% is about no effect
#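 Tetracycline-induced HEK293 T-REx cells with force-coupled D2 receptor, plated overnight at 30 C, loaded with no-wash calcium dye. After a 10 s baseline, compound was pin-added and calcium flux read kinetically for 180 s; calcium rises flagged agonists.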
# D3 ag – qHTS of D3 Dopamine Receptor Agonist: D3 Dopamine Receptor B-arrestin Agonist Confirmatory Assay | Potency, µM (highest dose often 76.9 µM), without a hit: at the highest dose activation, most hits filed as activators | AID 720506, 2013 | shares compounds with D2 ag-2 | 4% of 2,300 active | DiscoveRx D3 beta-arrestin cells, luminescence, 90 min;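 further: potency means the concentration at half of the fitted maximal effect; 100% = dopamine control response; nearly all actives have a fitted effect of over 70% in size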
# D2 ag-3 – qHTS of D3 Dopamine Receptor Agonist: D2 Dopamine Receptor B-arrestin Agonist Counterscreen | shares compounds with D2 ag-2 | DiscoveRx PathHunter D2 beta-arrestin, luminescence, 90 min; response scale: percent relative to full dopamine signal | Potency, µM (top dose mostly 76.9 µM), without a hit: top-dose activation, hits mostly activators | 5.9% of 2,300 active | AID 720507, 2013; further: potency means the concentration at half of the fitted maximal effect; % of control where 0% means no effect; nearly all actives have a fitted effect of over 70% in size
# Numbers without * were called inactive; ? = inconclusive; · = no result shown. Unless noted, the call rests on the fitted dose curve; in most records, active means well fitted activation curve with a large enough effect; inconclusive means small, poorly fitted or top-dose-only effect; inactive means flat fitted curve, though single readings scatter.
SMILES,D2 PAM-1,D2 ag-1,D2 antagonist,D2 PAM-2,D2 ag-2,D3 ag,D2 ag-3
CCn1c(N2CCN(S(=O)(=O)c3ccccc3C(F)(F)F)CC2)nc2ccccc21,-3.5,?,14.8,2.2,3.2,12.6µM*,?
COc1cc(/C=N/NC(=O)CCN2CCCCC2)ccc1O,-5.3,2.7,-3.5,-10.4,0.8,·,·
COc1cccc(-c2c(C(=O)N/N=C(\C)c3cccs3)nnn2-c2nonc2N)c1,-2.4,-1.6,3.2,-6.2,37.2*,-7.5%,-3.9%
COc1cccc(CNC(=O)CCC2CCCN(C(=O)c3cc(C4CC4)[nH]n3)C2)c1 (configuration not stated),13.8,0.5,63.0*,2.1,0.3,-2.0%,0.3%
Cc1nc(-c2ccc(Cl)cc2)sc1C1(C)CC(c2cccc(Cl)c2)=NO1 (configuration not stated),-9.3,-0.3,-0.2,2.1,0.5,·,·
Cc1cccc(-c2nc(S(=O)(=O)c3ccc(Cl)cc3)c(N3CCCCCC3)o2)c1,-5.2,·,·,·,0.0,·,·
COc1ccc(CNC(=O)/C=C/[C@H]2O[C@@H](n3ccc(=O)[nH]c3=O)[C@H](O)[C@@H]2O)cc1,·,-3.5,·,-6.7,·,·,·
O=C(NCC(c1ccco1)N1CCN(c2ccccc2F)CC1)C1CCCCC1 (configuration not stated),-31.1,?,59.2*,-6.4,76.8*,?,?
c1ccc(OCCN2CCN(Cc3nc(-c4ccc5c(c4)OCO5)no3)CC2)cc1,-11.6,5.5,68.7*,-3.2,64.1*,?,?
CCOC(=O)N1CCN(C2OC(=O)c3ccccc32)CC1 (configuration not stated),14.2,-0.4,-2.9,-13.1,1.4,·,·
Cc1ccc(C2=CC(=O)C[C@H](c3ccc(Cl)cc3)C2)cc1,8.1,-5.7,-2.2,-13.5,1.0,·,·
Cc1ccc(S(=O)(=O)c2c(C)nn(C(C)(C)C)c2OC(=O)CC(C)C)cc1,15.3,-1.7,-9.6,-8.7,1.2,·,·
CCC(C)[C@@H](CN)NCC1(c2ccccc2)CC1 (some centres not stated),9.1,-3.0,4.8,-15.7,-0.5,·,·
CC(=O)c1ccc(OCC(O)CN2CCN(c3ccc(F)cc3)CC2)cc1 (configuration not stated),-48.6,8.8,16.6,-16.0,83.2*,19.8%,23.5%
O=C(NCC(c1ccco1)N1CCN(c2ccccc2F)CC1)C(=O)NC1CC1 (configuration not stated),-0.8,1.6,32.7*,29.0,23.2,?,?
Cc1ccccc1[C@@H](NC(=O)OC(C)(C)C)C(=O)OC(C)(C)C,4.9,-3.9,-6.6,-6.1,-1.2,-12.2%,2.0%
OC(COc1ccc2c(c1)OCO2)CN1CCN(c2ccccc2)CC1 (configuration not stated),-32.4,?,81.5*,-13.6,71.3*,?,?
Cc1cccc(NC(=O)NCCN2CCN(c3ccccc3)CC2)c1C,-25.8,4.7,57.0*,-29.0,56.6*,11.8%,3.8%
Cc1ccc(OCC(O)CN2CCN(c3ccccn3)CC2)c(C)c1 (configuration not stated),-27.2,?,64.5*,20.9,70.9*,?,?
CC[C@@H]1CCCCc2ccccc2[C@H](C(=O)C[C@H](O)CC(C)=O)OC1=O,·,-4.4,·,-1.2,·,·,·
CC1CCCC(N2CCN(C(=O)c3ccc([N+](=O)[O-])cc3)CC2)C1 (configuration not stated),7.0,-2.9,5.3,-2.2,0.0,·,·
CNC(C)C(=O)NC(C(=O)N1CCCC1C(=O)NC1CCCc2ccccc21)C(C)C (configuration not stated),-1.9,0.5,-30.7,-6.8,-0.8,·,·
CCC(C)NC(=O)C1CCN(C(=O)c2ccccc2)CC1 (configuration not stated),6.4,0.0,8.6,-4.6,0.1,·,·
CCc1nc2ccc(C(=O)Nc3cccc(OC)c3)cn2c1N(CC)Cc1cccc(Br)c1,·,-1.9,·,-6.4,·,·,·
COc1cccc(OCC(O)CN2CCN(c3ccccn3)CC2)c1 (configuration not stated),-27.3,?,91.5*,21.0,73.1*,?,3.55µM*
SMILES,D2 PAM-1,D2 ag-1,D2 antagonist,D2 PAM-2,D2 ag-2,D3 ag,D2 ag-3
CC(CCc1ccc(O)cc1)NCc1ccc(Br)cc1 (configuration not stated),-14.6,0.5,31.7*,-16.0,38.8*,?,2.2%
COC(=O)C1=C(C)N(Cc2ccccc2)C(=NCCN2CCOCC2)N[C@H]1CCc1ccccc1,·,-0.7,·,-9.5,·,·,·
CN1C/C(=C/c2ccsc2)C(=O)/C(=C/c2ccsc2)C1,-22.8,1.1,44.4*,-18.8,69.4*,0.1%,-2.1%
CNC(C)C(=O)NC(C(=O)N1CCCC1C(=O)NNc1ccccc1)C(C)C (configuration not stated),-5.4,-3.9,-7.9,-9.7,0.7,-5.8%,-6.4%
Cc1ccc(-c2nnc(-c3cc(C)on3)o2)cc1,1.0,-2.8,0.7,-6.5,1.3,·,·
O=C(NCC(c1cccnc1)N1CCc2ccccc21)C(=O)Nc1ccccc1F (configuration not stated),-4.0,·,·,·,-0.3,·,·
COc1cc(O)c(C(CCN2CCOCC2)c2ccc(N(C)C)cc2)c(OC)c1 (configuration not stated),-0.2,-1.1,-39.9,-9.7,-0.3,·,·
c1ccc(OCCOCCN2CCN(C(c3ccccc3)c3ccccc3)CC2)cc1,-35.6,-5.8,-36.6,-27.1,-0.7,·,·
C=CCn1c(SCC(=O)Nc2cc(C)on2)nc2ccccc21,·,-0.1,·,-6.3,·,·,·
COc1cccc(OC)c1OCC(O)CN1CCN(c2ccccc2F)CC1 (configuration not stated),-21.8,?,85.7*,-9.5,78.1*,?,?
OC(COc1cccc2ccccc12)CN1CCN(c2ccc(Cl)cc2)CC1 (configuration not stated),-12.1,3.5,7.7,-12.0,7.6,·,·
CCC(C)N(NC(C)=O)c1nc(Cl)nc(NC(C)(C)C)n1 (configuration not stated),-23.6,-1.4,11.1,3.4,80.3*,-0.6%,-2.6%
CC(=O)Nc1ccc(OCC(O)CN2CCN(c3ccc(Cl)cc3)CC2)cc1 (configuration not stated),-38.6,-1.4,40.2*,-43.2,1.0,5.0%,-1.6%
